# Only some compounds are listed: those with a hit (about 5.5% of all), similar ones and a draw of the others.
# VP16 counter – VP16 counterscreen qHTS for inhibitors of ROR gamma transcriptional activity; AID 2546, 2010; actives 3.5% (n = 310,000); Potency, µM (highest dose often 53.6 µM), for the others: at the highest dose activity, negative = inhibition, actives largely listed as inhibitors; Drosophila S2 Gal4-VP16 UAS-luciferase, luminescence, 20 h;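 also: Gal4-VP16 expression switched on by copper sulfate through the metallothionein promoter; potency is read from the fitted curve at half-maximal effect; % is scaled to controls: 0 for no effect and ±100 for the full control effect; nearly all actives have a fitted effect of over 50% in size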
# CBFb RUNX1 block – qHTS Assay for Compounds Blocking the Interaction Between CBF-beta and RUNX1 for the Treatment of Acute Myeloid Leukemia; Potency, µM (doses to about 59.8 µM), for the others: top-dose activity, negative = inhibition, hits mostly inhibitors; Runt-related transcription factor 1 (Homo sapiens) + Core-binding factor subunit beta …; 230,000 tested, under 10 active; AID 1477, 2009; AlphaScreen CBFb-His/RUNX1-biotin binding, biochemical; also: % of control where 0% means no effect
#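 AlphaScreen binding: CBFb-His and RUNX1-biotin (30 nM each) preincubated 20 min, compound added for 15 min, then nickel and streptavidin beads for 90 min, all at room temperature. Disruption of the interaction by any mechanism counts as activity.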
# MBNL1 CUG block – qHTS Assay for Inhibitors of MBNL1-poly(CUG) RNA binding; Potency, µM (top dose mostly 57.5 µM), for the others: at the top dose activity change, negative = inhibition, most hits filed as inhibitors; Muscleblind-like protein 1 (Homo sapiens), Q9NR56; TR-FRET MBNL1-His/biotin-(CUG)12 binding, 665/545 ratio; actives 0.036% (n = 280,000); AID 2675, 2010; active = well fitted inhibition curve with a large enough effect in the signal ratio, with a control signal flat, not every such curve was filed as active; inconclusive = small, poorly fitted or top-dose-only effect, or effect the other way, or a change in a side signal; inactive = no such curve, though single readings can be large or run the other way; the % refers to the signal ratio; also: potency is read from the fitted curve at half-maximal effect; % is scaled to controls: 0 for no effect and ±100 for the full control effect
# Target sequence (Q9NR56 whole entry, looked up): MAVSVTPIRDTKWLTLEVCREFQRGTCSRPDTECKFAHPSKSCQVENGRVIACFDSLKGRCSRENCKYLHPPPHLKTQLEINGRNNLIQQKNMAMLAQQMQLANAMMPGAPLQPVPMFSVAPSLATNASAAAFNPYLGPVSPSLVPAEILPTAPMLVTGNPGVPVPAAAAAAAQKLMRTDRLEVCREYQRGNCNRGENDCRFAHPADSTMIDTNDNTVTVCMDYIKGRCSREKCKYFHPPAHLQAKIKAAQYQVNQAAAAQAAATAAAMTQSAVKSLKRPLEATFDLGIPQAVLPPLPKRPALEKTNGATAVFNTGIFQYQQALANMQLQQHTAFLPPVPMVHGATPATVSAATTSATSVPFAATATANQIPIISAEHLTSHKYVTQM
#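 Inhibition of protein-RNA binding appears as loss of TR-FRET between terbium anti-His antibody on MBNL1-His and streptavidin-XL665 on biotin-(CUG)12. Activity is normalized to buffer-only and uninhibited-complex controls.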
# CtBP-E1A blk – qHTS Assay for Inhibitors of the CtBP/E1A Interaction. CtBP / adenovirus E1A interaction (AlphaScreen). AlphaScreen GST-E1A/His-CtBP binding, 1536-well; active compounds read low. activity change, % (concentration not given with the values). actives 0.49% (n = 340,000); in the data active = activity change below about -65%; inconclusive = mostly about -30% to -63%; also: % is scaled to controls: 0 for no effect and ±100 for the full control effect
#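 Homogeneous bead-based format: GST-tagged E1A captured on glutathione donor beads, His-tagged CtBP on nickel acceptor beads; compounds precede bead addition by 2 h at 37 °C.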
# Six1-Eya2 blk – qHTS Assay for Inhibitors of the Six1/Eya2 Interaction | Homeobox protein SIX1 (Homo sapiens) + Protein phosphatase EYA2 (Homo sapiens), … | AlphaScreen GST-Six1/His-Eya2 binding, biochemical; active compounds read low | activity change, % (test concentration not listed) | actives 0.56% (n = 360,000) | AID 651725, 2012; in the data active = activity change below about -65%; inconclusive = mostly about -30% to -63%; also: % is scaled to controls: 0 for no effect and ±100 for the full control effect
#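 GST-Six1 + His-Eya2 (5X stock: 250/500 nM); Tris pH 8.0, 300 mM NaCl, 0.05% BSA, 0.02% Tween 20; GSH donor/Ni acceptor beads; 1 h 37 °C dark; AlphaScreen readout.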
# RORgamma inh – qHTS for inhibitors of ROR gamma transcriptional activity. Nuclear receptor ROR-gamma (Mus musculus), P51450. Drosophila S2 Gal4-RORgamma UAS-luciferase reporter, 20 h. Potency, µM (top dose mostly 53.6 µM), for inactives: at the highest dose activity change, negative = inhibition, most hits filed as inhibitors. actives 5.4% (n = 310,000); also: potency is read from the fitted curve at half-maximal effect; % is scaled to controls: 0 for no effect and ±100 for the full control effect; nearly all actives have a fitted effect of over 60% in size
#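 Luminescence from a UAS-regulated Photinus luciferase reporter in stably transfected Drosophila Schneider cells is measured; decreased signal marks ROR gamma inhibition. Fusion expression is induced by 700 uM copper sulfate for 20 hr.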
# * hit, by the source's call; ? = inconclusive; / = no result given; [ ] = dose if it differs, or a comment. Unless noted, calls follow the shape of the dose curve; as a rule, active = well fitted curve in the direction sought with a large enough effect; inconclusive = small, poorly fitted or top-dose-only effect, or another doubt; inactive = no such curve, though single readings can be large; an effect the other way counts as inactive or inconclusive.
SMILES,VP16 counter,CBFb RUNX1 block,MBNL1 CUG block,CtBP-E1A blk,Six1-Eya2 blk,RORgamma inh
CC(CC(=O)Nc1cc(S(=O)(=O)N2CCOCC2)ccc1OCC(F)(F)F)c1ccccc1 (configuration not stated),/,/,/,5,-2,/
O=C1CC(Sc2nnnn2-c2ccccc2)C(=O)N1c1cccc(Cl)c1 (configuration not stated),3.2µM*,15%,-4%,-1,13,3.5µM*
CC(C)(C)C(=O)Cn1c(=N)n(Cc2ccccc2)c2ccccc21,-9%,-7%,-10%,-14,-12,?
O=C(CCl)N1CCCC1c1ccc2c(c1)OCCO2 (configuration not stated),?,/,-1%,2,-7,4.5µM*
Cc1ccc(C(=O)NC(=S)NNC(=O)CCN2CCOCC2)cc1,-13%,-26%,/,11,-2,11µM*
COc1ccc(S(=O)(=O)NCc2cccnc2)cc1,4%,/,5%,-6,5,-6%
CCN(CC)CCNC(=O)c1[nH]c2ccc(OCc3ccccc3)cc2c1C,-17%,?,-1%,3,-22,13µM*
COc1cccc(-c2ccc(SCC(=O)NC3CCCC3)nn2)c1,9%,/,2%,0,-12,2%
COc1cccc(NC(=O)C(OC(=O)c2ccc([N+](=O)[O-])o2)c2ccccc2)c1 (configuration not stated),-28%,0%,/,0,-5,14µM*
CC1CCN(C(=S)c2ccc(N(C)C)cc2)CC1,-26%,20%,1%,-8,?,13µM*
O=C(CCCN1C(=O)/C(=C/c2cccc(Br)c2)SC1=S)NCCCN1CCOCC1,0%,/,?,-4,-3,10µM*
CCOc1cc(Cl)c(S(=O)(=O)NCCCN2CCOCC2)cc1Cl,4%,/,0%,1,7,-7%
CCOC(=O)C(=N/O)/C(C)=N/NC(C)=O,6%[10 µM],0%,1%,1,12,-42%
CCN(CC(=O)NCc1ccc(F)cc1)Cc1cc(=O)n2ccsc2n1,-1%,5%,-4%,6,6,6%
CC(CC(=O)NCCc1ccc(S(N)(=O)=O)cc1)c1ccccc1 (configuration not stated),1%,/,2%,/,-3,20%
COc1ccc2c(c1)O[C@@H](c1cccc(C(F)(F)F)c1)[C@H](OC(=O)NCc1ccc3c(c1)OCO3)C2=O,1%,-7%,/,/,/,-6%
Cc1nnsc1SCCNC(=O)Nc1ccc(Cl)cc1,-4%,6%,-3%,/,2,43%
Cc1nc(NC(C)c2ccccc2)c2oc3ccccc3c2n1 (configuration not stated),13µM*,-6%,6%,0,-6,?
COc1cccc(OCC(=O)NNC(=S)Nc2ccc(Cl)cc2Cl)c1,-8%,1%,-10%,-7,-5,16µM*
CC1CCCCN1CCCNC(=O)c1cc(Br)c(Br)[nH]1 (configuration not stated),12%,5%,5%,0,-8,3%
CCCN1CCN(C(=O)c2cc(COc3ccc4ncccc4c3)on2)CC1,20µM*,5%,7%,-2,2,13µM*
COc1cc(OC)cc(C(=O)Nc2ccc(Nc3ccccc3)cc2)c1,-1%,/,0%,/,-4,30%
S=C1NC2=C(CCC/C2=C\c2ccc(Cl)cc2)C(c2ccc(Cl)cc2)N1 (configuration not stated),?,-2%,/,-7,-10,15%

# Compound activity deposited in PubChem by National Center for Advancing Translational Sciences (NCATS).
